This is a sample that favours compounds with a hit; in the whole collection about 11% have one here.
HTT ATP protect: protects HTT-Q103 PC12 cells, measured by ATP | Potency, µM (doses to about 56.4 µM), without a hit: cytoprotection (ATP increase), most hits filed as activators | PC12 HTT-Q103 induced, cytoprotection, ATP luminescence, 40 h | 0.14% of 230,000 active; also: potency is read from the fitted curve at half-maximal effect; % of control where 0% means no effect; nearly all actives have a fitted effect of over 45% in size
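Compounds added alongside 100 nM tebufenozide, which induces toxic Q103 huntingtin exon 1-GFP in stable PC12 cells; surviving cells quantified by luminescent ATP measurement. Medium: phenol red-free DMEM, 5% equine and 5% calf serum.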
ALDH1A1 inh: ALDH1A1 (human) enzyme inhibition; 7.3% of 220,000 active; AID 1030; Purified ALDH1A1, NADH fluorescence, propionaldehyde substrate; Potency, µM (series often up to 75.3 µM), inactives show at the top dose activity, negative = inhibition, actives largely listed as inhibitors; P00352; active = well fitted inhibition curve with a large enough effect, not every such curve was filed as active; inconclusive = small, poorly fitted or top-dose-only effect, or another doubt; inactive = no such curve, though single readings can be large or run the other way;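 also: potency is read from the fitted curve at half-maximal effect; plate controls were no enzyme wells and a reference inhibitor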
HTT aggregate: mutant huntingtin aggregation inhibition | Potency, µM (top dose mostly 46.1 µM), for inactives: at the top dose activity change, negative = inhibition, actives largely listed as inhibitors | PC12 HttQ103-GFP aggregates, Acumen cytometry, 40 h | 1.1% of 220,000 active; also: potency is read from the fitted curve at half-maximal effect; % is scaled to controls: 0 for no effect and ±100 for the full control effect; nearly all actives have a fitted effect of over 60% in size
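Aggregates are detected as GFP objects 1–25 µm with signal 6 STDEV over background in lysates of induced PC12 cells. These carry Huntingtin exon 1 with 103 glutamines fused to GFP under an ecdysone promoter; compounds titrated.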
GoLoco inh red: blocks human Gai1 binding to RGS12 GoLoco peptide, red readout. P63096. Gai1:RGS12 GoLoco peptide FP, rhodamine, 10 min. Potency, µM (doses to about 61.6 µM), for the others: at the top dose activity, negative = inhibition, actives largely listed as inhibitors. 0.44% of 230,000 active. AID 880; active = well fitted inhibition curve with a large enough effect, not every such curve was filed as active; inactive = no such curve, though single readings can be large or run the other way; also: potency is read from the fitted curve at half-maximal effect; % is scaled to controls: 0 for no effect and ±100 for the full control effect; nearly all actives have a fitted effect of over 30% in size
Target sequence (P63096 whole entry, looked up): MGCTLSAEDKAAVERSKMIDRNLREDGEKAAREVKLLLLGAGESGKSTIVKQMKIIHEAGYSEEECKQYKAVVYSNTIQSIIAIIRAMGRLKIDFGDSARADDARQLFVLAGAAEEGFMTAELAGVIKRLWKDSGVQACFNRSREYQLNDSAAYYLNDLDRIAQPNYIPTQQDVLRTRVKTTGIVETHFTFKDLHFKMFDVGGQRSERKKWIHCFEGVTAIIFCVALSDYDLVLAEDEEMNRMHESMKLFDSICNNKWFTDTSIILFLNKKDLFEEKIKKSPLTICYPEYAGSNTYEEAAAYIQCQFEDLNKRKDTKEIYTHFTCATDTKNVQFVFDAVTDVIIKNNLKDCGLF
HPGD block: blocks human HPGD enzyme activity; Potency, µM, for the others: top-dose activity change, negative = inhibition, most hits filed as inhibitors; 4.3% of 150,000 active; P15428; AID 894; purified HPGD, NADH fluorescence kinetic, PGE2 substrate; active = well fitted inhibition curve with a large enough effect, not every such curve was filed as active; inconclusive = small, poorly fitted or top-dose-only effect, or another doubt; inactive = no such curve, though single readings can be large or run the other way; also: potency is read from the fitted curve at half-maximal effect; % is scaled to controls: 0 for no effect and ±100 for the full control effect
Target sequence (P15428 whole entry, looked up): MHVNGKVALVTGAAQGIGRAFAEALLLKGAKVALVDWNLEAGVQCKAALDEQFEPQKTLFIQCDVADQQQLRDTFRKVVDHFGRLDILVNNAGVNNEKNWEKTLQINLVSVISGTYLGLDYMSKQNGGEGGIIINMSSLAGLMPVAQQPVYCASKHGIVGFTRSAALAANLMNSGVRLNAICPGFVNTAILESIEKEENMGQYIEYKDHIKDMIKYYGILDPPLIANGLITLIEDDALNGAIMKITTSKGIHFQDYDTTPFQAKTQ
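20 nM HPGD preincubated 15 min at room temperature with compound in 50 mM Tris-HCl pH 8, 0.01% Tween 20. Started with 1 mM NAD+ and 30 uM prostaglandin E2; NADH fluorescence (360/450 nm) read 5 times over 30-s intervals, last minus first.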
PNC inhibitor: blocks assembly of the perinucleolar compartment; activity change (PNC), negative = inhibition, % at 10 µM; 3.1% of 140,000 active; PC3M PTB-GFP, PNC prevalence imaging, 16 h; active compounds read low;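 active = readout at or below -70, meaning at least 70% loss of cells showing the perinucleolar compartment, a nuclear body marking cancer cells; inconclusive = readout between -30 and a set limit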;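 also: plate controls were DMSO wells for no effect and camptothecin positive control wells for full effect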
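Compounds are pinned in duplicate onto adhered PC3M cells stably expressing GFP-tagged PTB and incubated 16 h at 37 C. Cells are then fixed, nuclei stained with Hoechst, and PNC-positive cells counted.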
* hit, by the source's call; ? = inconclusive; nt = no result shown; [ ] = dose if it differs, or a comment. Unless noted, calls follow the shape of the dose curve; as a rule, active = well fitted curve in the direction sought with a large enough effect; inconclusive = small, poorly fitted or top-dose-only effect, or another doubt; inactive = no such curve, though single readings can be large; an effect the other way counts as inactive or inconclusive.

SMILES	HTT ATP protect	ALDH1A1 inh	HTT aggregate	GoLoco inh red	HPGD block	PNC inhibitor
O=C(CSc1ncnc2[nH]ncc12)Nc1cccc(Oc2ccccc2)c1	-42.3%	20µM*	-11.0%	6.4%	nt	nt
CC(=O)Nc1c(N)c2ccccc2oc1=O	-13.0%	-1.4%	3.1%	-2.1%	nt	nt
O=C(NCCN1CCN(c2ccccc2)CC1)c1ccc(NC(=O)C2CCCO2)cc1 (stereo not drawn)	6.7%	28.2µM*	?	3.8%	-11.8%	?
Cc1ccccc1NC(NC(=O)c1cccs1)C(Cl)(Cl)Cl (stereo not drawn)	-35.0%	-2.4%	-2.1%	1.6%	-9.2%	63.1
N#CC1=C(SCC(N)=O)NC(=O)CC1c1ccccc1Cl (stereo not drawn)	-18.6%	20µM*	6.5%	-9.1%	-4.0%	8.8
CCOC(=O)c1cnc(SCCc2ccccc2)nc1N	1.6%	-6.1%	-23.9%	19.2%	-9.4%	60.8
CC(C)CCn1c(-c2nonc2N)nc2ccccc21	-2.6%[10 µM]	-8.2%	11.2µM*	28.0%	-12.3%	145.3
CCC(C)NCC(=O)Nc1sc2c(c1C(N)=O)CCC2 (stereo not drawn)	-8.9%	-8.0%	12.3%	0.2%	-12.9%	22.2
COc1cccc(/C=N/n2c(-c3ccco3)nc3ccccc3c2=O)c1	-9.4%[10 µM]	?	-5.9%	9.7%	-13.1%	-28.5
COc1cc2c(cc1OC)-c1c(OC)c(OC)cc3ccnc(c13)C2=O	-44.2%[1.9 µM]	-4.2%	?	-0.3%	8.91µM*	-2.9
COc1ccc(NC(=O)CN2CCN(CC(=O)Nc3ccccc3Cl)CC2)c(OC)c1	5.3%[10 µM]	?	5.5%	9.6%	0.6%	?
CC(C)(C)c1ccc(CSc2nnc(-c3ccccn3)n2Cc2ccco2)cc1	6.3%	?	14.1µM*	1.0%	-23.9%	?
CCN(C(=S)NCc1ccccc1)c1ccccc1	-23.8%	-3.8%	-8.6%	-1.7%	nt	nt
COc1ccc2c(c1)O[C@@H](c1ccc3c(c1)OCO3)[C@H](O)C2=O	13.2%	-6.3%	nt	-1.4%	-6.0%	nt
CN(C)CCNc1ccccn1	5.3%[10 µM]	14.0%[13.5 µM]	nt	7.4%[14.2 µM]	-9.1%	nt
O=S(=O)(c1cccc(F)c1)N1CCN(C(=S)NCc2ccccc2)CC1	9.1%[10 µM]	14.1µM*	-6.4%[9.22 µM]	1.9%	nt	nt
Cc1ccc(SCC2CNc3nc4ccccc4c(=O)n32)c(C)c1 (stereo not drawn)	7.0%	-8.0%	-0.6%	8.8%	-5.2%	-11.3
Cc1ccc(NC(=O)/C=C\C(=O)NCC(=O)O)cc1C	nt	5.01µM*	8.3%	-2.2%	-18.5%	-16.4
CC(=O)NCCCC(=O)NNC1CC(=O)N(c2cccc(Cl)c2)C1=O (stereo not drawn)	-2.0%[10 µM]	nt	-10.7%[9.22 µM]	-35.4%	nt	nt
c1ccc(CNCCNCc2ccccc2)cc1	12.1%	nt	27.4%	nt	nt	nt
COc1ccc(-n2cc(-c3ccccc3)nc2SC)cc1	11.0%[1.9 µM]	11.0%	4.3%	10.2%	-19.7%	-84.9*
CCCn1c(-c2ccc(F)cc2)nc2c(N3CCN(Cc4nc(OC)cc(OC)n4)CC3)nc(C)nc21	-57.9%	-14.4%	nt	1.0%	-23.2%	nt
CC1CCC(C(C)C)C(OCC[N+](C)(C)C)C1 (stereo not drawn)	5.1%[10 µM]	27.2%	27.3%	3.98µM*	-11.9%	-29.0
CCCN(CCC)CC(C)(C)NS(=O)(=O)c1ccc(Cl)cc1	-1.3%[10 µM]	nt	-9.1%[9.22 µM]	-2.6%	nt	nt
C=CCc1c(C)nc(SC)nc1Nc1ccc(C(C)=O)cc1	-15.9%	8.91µM*	?	-10.7%	-29.6%	14.5
SMILES	HTT ATP protect	ALDH1A1 inh	HTT aggregate	GoLoco inh red	HPGD block	PNC inhibitor
CSc1cccc(NC(=O)c2c(Cl)cnn2C)c1	-3.7%	-0.8%	1.4%	-2.6%	-29.2%	4.7
O=C(NC(C(=O)c1ccccc1)N1CCCCCC1)c1ccco1 (stereo not drawn)	-0.9%[10 µM]	14.1µM*	7.7%	3.9%	-4.6%	?
COc1ccc(COc2cc(-c3cccc(OC)c3)nc3ccc(NC(=O)C(C)C)cc23)cc1	nt	?	-8.6%	-2.4%	?	18.6
Cc1[nH][nH]c(=O)c1C(c1ccc(-c2ccccc2C(=O)O)o1)c1c(C)[nH][nH]c1=O	-54.3%	5.01µM*	10.1%	-18.2%	nt	nt
COc1cccc(/C=C(\CC(=O)O)c2nc3ccccc3s2)c1	2.5%	-3.4%	-24.9%	-2.3%	nt	nt
CN1/C(=C/c2cc[n+](C)c3ccccc23)C=Cc2ccccc21	-130.0%	-7.1%	2.51µM*	59.9%	nt	nt
O=C(CN1C(=O)C2CCCCC2C1=O)Nc1nc(-c2ccccn2)cs1 (stereo not drawn)	12.6%	22.4µM*	11.2µM*	10.7%	28.2µM*	-16.3
CC(=O)c1cccc(NC(=S)NC(=O)c2ccc(C)cc2Cl)c1	-22.9%	8.91µM*	-21.6%[9.22 µM]	17.6%	nt	nt
CC(=O)[C@]1(O)CC[C@@H]2[C@H]3C[C@@H](C)C4=CC(=O)CC[C@@]4(C)C3[C@@H](O)C[C@]21C (stereo partly drawn)	nt	?	nt	4.4%[14.2 µM]	-18.2%	nt
CC(=O)Nc1ccc(S(=O)(=O)Nc2nc3ccccc3s2)cc1	-2.5%	-6.3%	-3.8%	-7.8%	-19.4%	14.8
[O-]/C(=C(\C(=S)NCc1ccc2c(c1)OCO2)[n+]1ccccc1)c1ccc(Cl)s1	-15.3%	15.8µM*	19.9%	24.0%	nt	nt
CCOC(=O)c1cc2c(C)[nH]c(C)c2cc(C(=O)OCC)c1=O	0.0%[10 µM]	25.1µM*	-0.3%[9.22 µM]	74.7%	nt	nt
O=C(COC(=O)COc1ccc(Cl)cc1Cl)Nc1cccnc1Cl	3.1%[10 µM]	4.3%	1.5%	8.4%	-17.8%	52.5
COC(=O)c1ccc2c(c1)C(C)(C)C(/C=C/c1ccc(OC)c(OC)c1OC)=[N+]2C	-90.2%	-0.6%	11.2µM*	83.0%	-28.0%	17.3
Cc1ccc(C)n1-c1ccccc1N1CCCCC1	9.5%[10 µM]	2.9%	17.4%	0.4%	nt	nt
CCCC(=O)N(CCN(C(=O)CCC)c1ccccc1)c1ccccc1	13.4%[10 µM]	4.3%	-20.4%	-2.1%	-4.3%	-100.0*
COC(=O)c1ccc(-c2ccc(C(c3c(C)[nH][nH]c3=O)c3c(C)[nH][nH]c3=O)o2)cc1	-27.3%	3.55µM*	-7.1%	24.4%	nt	nt
Nc1nc(CN2CCCCCC2)nc(Nc2ccccc2)n1	25.9%[10 µM]	-13.1%	12.4%	9.2%	-16.4%	?

Bioassay records from PubChem BioAssay.
